# Several values for one entry are separate records, joined by “and”; a condition that tells them apart may be missing. Equal values may be shown once. Among all 5,500 compounds or so, about 2,000 (36%) were called active. Another 18% or so got no clear call; they are omitted. The list shows a part of the results. Values without a mark were called inactive. Rule as the data show it: active = normalized growth mostly below about 0.91 (no sharp cut-off); inconclusive = no clear call, values can overlap the other calls; inactive = mostly above about 0.92.
# Experiment: chemical genetic growth profiling, strain panel (AID 1159580);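 also: tested at 20 µM; growth read once vehicle control cultures reached saturation at 30 °C; 1 = growth at the plate median or of vehicle wells; lower values mean less growth of the strain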
# Settings: S. cerevisiae deletion strains, growth OD
smiles,measurement,setting,value
CC(=O)O[C@]1(C(C)=O)CCC2C3C[C@H](C)C4=CC(=O)CC[C@]4(C)C3CC[C@@]21C (stereo partly drawn),normalized growth,"locus YAL021C, strain ccr4, active compounds read low",1
same,normalized growth,"locus YAL026C, strain drs2, active compounds read low",0.992
same,normalized growth,"locus YAL030W, strain snc1, active compounds read low",0.968
same,normalized growth,"locus YBL061C, strain skt5, active compounds read low",0.964
same,normalized growth,"locus YBR009C, strain hhf1, active compounds read low",0.955
same,normalized growth,"locus YBR021W, strain FUR4, active compounds read low",0.993
same,normalized growth,"locus YBR023C, strain chs3, active compounds read low",0.924
same,normalized growth,"locus YBR171W, strain sec66, active compounds read low",0.95
same,normalized growth,"locus YBR229C, strain ROT2, active compounds read low",0.993
same,normalized growth,"locus YBR231C, strain swc5, active compounds read low",0.971
same,normalized growth,"locus YBR279W, strain paf1, active compounds read low",0.97
same,normalized growth,"locus YCL011C, strain gbp2, active compounds read low",0.931
same,normalized growth,"locus YCL016C, strain dcc1, active compounds read low",0.916
same,normalized growth,"locus YCL029C, strain bik1, active compounds read low",0.957
same,normalized growth,"locus YCL061C, strain MRC1, active compounds read low",0.965
same,normalized growth,"locus YCL069W, strain vba3, active compounds read low",0.958
same,normalized growth,"locus YCR088W, strain abp1, active compounds read low",0.961
same,normalized growth,"locus YDL005C, strain med2, active compounds read low",0.959
same,normalized growth,"locus YDL035C, strain GPR1, active compounds read low",1.01
same,normalized growth,"locus YDL040C, strain nat1, active compounds read low",0.971
same,normalized growth,"locus YDL074C, strain BRE1, active compounds read low",0.983
same,normalized growth,"locus YDL101C, strain DUN1, active compounds read low",0.993
same,normalized growth,"locus YDL185W, strain tfp1, active compounds read low",0.956
same,normalized growth,"locus YDL192W, strain arf1, active compounds read low",0.966
same,normalized growth,"locus YDR001C, strain nth1, active compounds read low",0.97
same,normalized growth,"locus YDR069C, strain doa4, active compounds read low",0.992
same,normalized growth,"locus YDR101C, strain arx1, active compounds read low",0.999
same,normalized growth,"locus YDR137W, strain rgp1, active compounds read low",0.839 (active)
same,normalized growth,"locus YDR150W, strain NUM1, active compounds read low",0.99
same,normalized growth,"locus YDR159W, strain sac3, active compounds read low",0.971
same,normalized growth,"locus YDR162C, strain NBP2, active compounds read low",0.993
same,normalized growth,"locus YDR195W, strain ref2",1.07
same,normalized growth,"locus YDR297W, strain sur2, active compounds read low",0.971
same,normalized growth,"locus YDR318W, strain mcm21, active compounds read low",0.961
same,normalized growth,"locus YDR334W, strain swr1, active compounds read low",0.96
same,normalized growth,"locus YDR335W, strain msn5, active compounds read low",0.971
same,normalized growth,"locus YDR388W, active compounds read low",0.989
same,normalized growth,"locus YDR392W, strain spt3, active compounds read low",0.635 (active)
same,normalized growth,"locus YDR502C, strain sam2, active compounds read low",0.954
same,normalized growth,"locus YEL003W, strain gim4, active compounds read low",0.987
same,normalized growth,"locus YEL037C, strain rad23, active compounds read low",0.962
same,normalized growth,"locus YEL061C, strain CIN8 (second series), active compounds read low",0.97
same,normalized growth,"locus YEL061C, strain CIN8, active compounds read low",0.991
same,normalized growth,"locus YER015W, strain faa2, active compounds read low",0.969
same,normalized growth,"locus YER016W, strain bim1, active compounds read low",0.975
same,normalized growth,"locus YER110C, active compounds read low",0.96
same,normalized growth,"locus YER111C, strain swi4, active compounds read low",0.96
same,normalized growth,"locus YER155C, strain BEM2 (second series), active compounds read low",0.976
same,normalized growth,"locus YER155C, strain BEM2, active compounds read low",0.98
same,normalized growth,"locus YER167W, strain BCK2, active compounds read low",0.977
same,normalized growth,"locus YFR010W, strain ubp6, active compounds read low",0.981
same,normalized growth,"locus YGL078C, strain dbp3, active compounds read low",0.982
same,normalized growth,"locus YGL086W, strain mad1, active compounds read low",0.995
same,normalized growth,"locus YGL167C, strain pmr1, active compounds read low",0.948
same,normalized growth,"locus YGL173C, strain kem1, active compounds read low",0.969
same,normalized growth,"locus YGL227W, strain vid30, active compounds read low",0.969
same,normalized growth,"locus YGL240W, strain doc1, active compounds read low",0.98
same,normalized growth,"locus YGL248W, strain PDE1, active compounds read low",0.992
same,normalized growth,"locus YGL253W, strain hxk2, active compounds read low",0.91
same,normalized growth,"locus YGR135W, strain pre9, active compounds read low",0.912
same,normalized growth,"locus YGR252W, strain gcn5, active compounds read low",0.926
same,normalized growth,"locus YHR013C, strain ard1, active compounds read low",0.968
same,normalized growth,"locus YHR027C, strain rpn1, active compounds read low",0.984
same,normalized growth,"locus YHR030C, strain SLT2, active compounds read low",0.997 and 0.999
same,normalized growth,"locus YHR079C, strain IRE1 (second series), active compounds read low",0.979
same,normalized growth,"locus YHR079C, strain IRE1, active compounds read low",0.98
same,normalized growth,"locus YHR094C, strain hxt1, active compounds read low",0.991
same,normalized growth,"locus YHR129C, strain ARP1, active compounds read low",0.993
same,normalized growth,"locus YHR142W, strain chs7, active compounds read low",0.841 (active)
same,normalized growth,"locus YHR200W, strain rpn10, active compounds read low",0.982
same,normalized growth,"locus YIL066C, strain RNR3, active compounds read low",0.991
same,normalized growth,"locus YIL073C, strain SPO22, active compounds read low",0.932
same,normalized growth,"locus YIL125W, strain kgd1, active compounds read low",0.996
same,normalized growth,"locus YIR030C, strain dcg1, active compounds read low",0.962
same,normalized growth,"locus YJL092W, strain hpr5, active compounds read low",0.964
same,normalized growth,"locus YJL095W, strain BCK1 (second series), active compounds read low",0.953
same,normalized growth,"locus YJL095W, strain BCK1, active compounds read low",0.961 and 1
same,normalized growth,"locus YJL115W, strain asf1, active compounds read low",0.969
same,normalized growth,"locus YJL129C, strain trk1, active compounds read low",0.902
same,normalized growth,"locus YJL134W, strain LCB3, active compounds read low",0.993
same,normalized growth,"locus YJL154C, strain vps35, active compounds read low",0.964
same,normalized growth,"locus YJL164C, strain tpk1, active compounds read low",0.97
same,normalized growth,"locus YJL166W, strain qcr8, active compounds read low",0.926
same,normalized growth,"locus YJL168C, strain set2, active compounds read low",0.985
same,normalized growth,"locus YJL187C, strain SWE1 (second series), active compounds read low",0.985
same,normalized growth,"locus YJL187C, strain SWE1, active compounds read low",0.976
same,normalized growth,"locus YJR043C, strain POL32, active compounds read low",1.03
same,normalized growth,"locus YJR066W, strain TOR1, active compounds read low",0.958

# Reference: PubChem BioAssay AID1159580 (chemical genetic matrix, 2015)
